Results on one sequence are retold here after publication PMC7862700, “An all-to-all approach to the identification of sequence-specific readers for epigenetic DNA modifications on cytosine”.

Assay in all cases: DAPPL (digital affinity profiling via proximity ligation, sequencing); 10 mM Tris-HCl pH 7.5, 50 mM NaCl, 1 mM DTT, 4% glycerol, room temperature, 30 min; GST-TFs on glutathione beads, 16-mer random dsDNA library, 0.1% formaldehyde crosslink after washing; high values mean tight binding
The target of one assay is T1, FEV (Homo sapiens, UniProt Q99581 1-238).
T1 sequence: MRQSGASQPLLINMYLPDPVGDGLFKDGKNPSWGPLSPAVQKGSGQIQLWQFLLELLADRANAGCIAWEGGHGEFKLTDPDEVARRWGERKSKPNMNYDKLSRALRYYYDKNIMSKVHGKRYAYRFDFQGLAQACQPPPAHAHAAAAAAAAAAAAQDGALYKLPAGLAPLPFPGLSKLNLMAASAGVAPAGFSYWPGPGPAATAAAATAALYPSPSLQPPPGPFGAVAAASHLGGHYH
The following applies: protein: recombinant; tags: N-terminal GST; dsDNA, one strand shown. In outline: (§1)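 Human transcription factors were made in yeast as GST fusions, captured on glutathione beads and barcoded with DNA. With a tag-only sample included, the pool was incubated with 200 nmole of a random double-stranded 16-mer DNA library in Tris/NaCl/DTT/glycerol buffer at room temperature for 30 min, then crosslinked with 0.1% formaldehyde after washing, ligated by proximity, amplified and sequenced. For binding signal, each hexamer's read frequency for a factor is divided by its frequency for the tag-only sample.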

The next assay has as its target ETV5 (Homo sapiens, UniProt P41161 1-510). The following applies: protein: recombinant; tags: N-terminal GST; dsDNA, one strand shown. In outline:
as §1

The next assay addresses HSF1 (Homo sapiens, UniProt Q00613 1-529). Conditions: protein: recombinant; tags: N-terminal GST; chain copies: 3; dsDNA, one strand shown. The gist of the method: as §1
The next assay deals with T2, SPIC (Homo sapiens, UniProt Q8N5J4 1-248).
T2 sequence: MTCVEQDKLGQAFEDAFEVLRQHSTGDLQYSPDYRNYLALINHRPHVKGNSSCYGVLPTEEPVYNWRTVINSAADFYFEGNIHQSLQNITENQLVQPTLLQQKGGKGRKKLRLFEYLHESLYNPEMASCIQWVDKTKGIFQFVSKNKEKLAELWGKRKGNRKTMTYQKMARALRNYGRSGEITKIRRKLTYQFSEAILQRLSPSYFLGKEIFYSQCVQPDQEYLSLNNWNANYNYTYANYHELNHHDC
Conditions: protein: recombinant; tags: N-terminal GST; dsDNA, one strand shown. In outline:
as §1

A further assay deals with ELF4 (Homo sapiens, UniProt Q99607 1-663). The following applies: protein: recombinant; tags: N-terminal GST; dsDNA, one strand shown. In outline:
as §1

The target in the next assay is T3, ELK4 (Homo sapiens, UniProt P28324-2 1-405).
T3 sequence: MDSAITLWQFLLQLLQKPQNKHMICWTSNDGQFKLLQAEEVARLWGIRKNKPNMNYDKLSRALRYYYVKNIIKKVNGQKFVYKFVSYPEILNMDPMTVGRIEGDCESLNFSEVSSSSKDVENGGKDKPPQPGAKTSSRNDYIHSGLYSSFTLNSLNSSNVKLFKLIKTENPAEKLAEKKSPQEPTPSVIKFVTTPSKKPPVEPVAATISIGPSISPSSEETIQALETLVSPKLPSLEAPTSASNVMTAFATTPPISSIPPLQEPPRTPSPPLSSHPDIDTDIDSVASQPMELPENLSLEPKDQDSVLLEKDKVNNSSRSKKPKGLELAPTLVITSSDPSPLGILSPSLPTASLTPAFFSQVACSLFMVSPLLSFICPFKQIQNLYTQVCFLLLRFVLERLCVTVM
Conditions: protein: recombinant; tags: N-terminal GST; dsDNA, one strand shown. The gist of the method: as §1

The next assay deals with T4, ETV2 (Homo sapiens, UniProt O00321 1-342).
T4 sequence: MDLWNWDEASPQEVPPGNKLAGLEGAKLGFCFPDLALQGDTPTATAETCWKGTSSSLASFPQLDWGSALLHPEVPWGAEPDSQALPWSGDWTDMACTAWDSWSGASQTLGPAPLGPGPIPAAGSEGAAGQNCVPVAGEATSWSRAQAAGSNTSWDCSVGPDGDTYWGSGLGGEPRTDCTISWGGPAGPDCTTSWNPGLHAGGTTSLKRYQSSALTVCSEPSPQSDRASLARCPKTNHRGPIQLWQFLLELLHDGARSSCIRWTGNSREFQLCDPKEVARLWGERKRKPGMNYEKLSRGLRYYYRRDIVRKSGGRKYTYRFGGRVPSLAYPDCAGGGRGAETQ
Conditions: protein: recombinant; tags: N-terminal GST; dsDNA, one strand shown. The gist of the method: as §1

The target in the next assay is T5, ELF3 (Homo sapiens, UniProt P78545 1-371).
T5 sequence: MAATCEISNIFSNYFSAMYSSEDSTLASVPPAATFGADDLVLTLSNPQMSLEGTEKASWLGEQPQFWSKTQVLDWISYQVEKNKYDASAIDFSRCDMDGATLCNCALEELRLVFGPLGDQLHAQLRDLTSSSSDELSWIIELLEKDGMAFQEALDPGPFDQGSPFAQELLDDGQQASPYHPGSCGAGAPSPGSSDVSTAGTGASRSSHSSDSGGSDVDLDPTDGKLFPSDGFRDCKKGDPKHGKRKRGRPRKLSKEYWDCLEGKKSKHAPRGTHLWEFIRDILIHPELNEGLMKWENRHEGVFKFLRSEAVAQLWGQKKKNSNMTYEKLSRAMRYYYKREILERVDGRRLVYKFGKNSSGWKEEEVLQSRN
The following applies: protein: recombinant; tags: N-terminal GST; dsDNA, one strand shown. In outline: as §1

The next assay concerns the target CRX (Homo sapiens, UniProt O43186 1-299). Conditions: protein: recombinant; tags: N-terminal GST; dsDNA, one strand shown. In outline: as §1
The target of a further assay is ETV1 (Homo sapiens, UniProt P50549 1-477). Conditions: protein: recombinant; tags: N-terminal GST; dsDNA, one strand shown. In outline: as §1
Sequence of ETV1 (P50549 whole entry): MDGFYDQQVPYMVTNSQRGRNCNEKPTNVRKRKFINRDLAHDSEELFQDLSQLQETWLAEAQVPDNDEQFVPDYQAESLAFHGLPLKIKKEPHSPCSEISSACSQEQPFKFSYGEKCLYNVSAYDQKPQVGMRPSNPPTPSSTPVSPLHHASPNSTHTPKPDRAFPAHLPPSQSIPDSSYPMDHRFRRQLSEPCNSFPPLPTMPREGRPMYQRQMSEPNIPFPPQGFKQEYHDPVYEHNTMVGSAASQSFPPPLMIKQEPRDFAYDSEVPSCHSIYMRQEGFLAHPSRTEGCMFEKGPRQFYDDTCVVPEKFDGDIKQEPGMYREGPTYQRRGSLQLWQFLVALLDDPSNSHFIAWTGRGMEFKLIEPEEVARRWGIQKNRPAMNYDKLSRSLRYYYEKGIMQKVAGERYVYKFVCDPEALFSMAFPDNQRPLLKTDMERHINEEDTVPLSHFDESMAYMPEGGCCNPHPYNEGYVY
The target of the next assay is T6, ERF (Homo sapiens, UniProt P50548 1-548).
T6 sequence: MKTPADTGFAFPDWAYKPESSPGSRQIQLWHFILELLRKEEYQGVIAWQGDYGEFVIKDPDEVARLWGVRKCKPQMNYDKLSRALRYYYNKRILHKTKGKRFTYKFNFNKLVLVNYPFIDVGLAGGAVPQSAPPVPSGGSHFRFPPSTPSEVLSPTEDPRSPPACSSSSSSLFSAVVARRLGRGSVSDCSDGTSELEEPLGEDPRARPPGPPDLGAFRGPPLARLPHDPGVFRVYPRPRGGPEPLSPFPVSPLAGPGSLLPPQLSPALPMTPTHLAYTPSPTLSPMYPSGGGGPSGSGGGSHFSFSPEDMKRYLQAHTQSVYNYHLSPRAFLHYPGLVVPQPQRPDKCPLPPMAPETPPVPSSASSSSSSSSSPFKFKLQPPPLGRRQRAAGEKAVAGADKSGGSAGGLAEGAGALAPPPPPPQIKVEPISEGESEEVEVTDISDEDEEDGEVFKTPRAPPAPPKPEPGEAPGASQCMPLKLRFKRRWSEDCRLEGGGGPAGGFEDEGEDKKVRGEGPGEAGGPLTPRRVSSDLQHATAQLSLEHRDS
The following applies: protein: recombinant; tags: N-terminal GST; dsDNA, one strand shown. In outline: as §1

The target in the next assay is T7, ETV3L (Homo sapiens, UniProt Q6ZN32 1-361).
T7 sequence: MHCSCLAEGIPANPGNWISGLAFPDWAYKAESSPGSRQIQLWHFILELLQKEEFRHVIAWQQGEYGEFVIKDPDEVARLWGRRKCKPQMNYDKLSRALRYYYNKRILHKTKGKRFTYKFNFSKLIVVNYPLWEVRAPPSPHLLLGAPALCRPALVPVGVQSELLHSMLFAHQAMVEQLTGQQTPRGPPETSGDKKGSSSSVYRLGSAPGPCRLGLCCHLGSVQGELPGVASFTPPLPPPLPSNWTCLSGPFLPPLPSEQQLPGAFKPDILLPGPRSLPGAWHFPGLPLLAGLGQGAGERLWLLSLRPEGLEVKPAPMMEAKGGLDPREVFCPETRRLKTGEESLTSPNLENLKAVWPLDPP
Conditions: protein: recombinant; tags: N-terminal GST; dsDNA, one strand shown. In outline:
as §1

For a further assay, the target named is T8, ETS2 (Homo sapiens, UniProt P15036 1-469).
T8 sequence: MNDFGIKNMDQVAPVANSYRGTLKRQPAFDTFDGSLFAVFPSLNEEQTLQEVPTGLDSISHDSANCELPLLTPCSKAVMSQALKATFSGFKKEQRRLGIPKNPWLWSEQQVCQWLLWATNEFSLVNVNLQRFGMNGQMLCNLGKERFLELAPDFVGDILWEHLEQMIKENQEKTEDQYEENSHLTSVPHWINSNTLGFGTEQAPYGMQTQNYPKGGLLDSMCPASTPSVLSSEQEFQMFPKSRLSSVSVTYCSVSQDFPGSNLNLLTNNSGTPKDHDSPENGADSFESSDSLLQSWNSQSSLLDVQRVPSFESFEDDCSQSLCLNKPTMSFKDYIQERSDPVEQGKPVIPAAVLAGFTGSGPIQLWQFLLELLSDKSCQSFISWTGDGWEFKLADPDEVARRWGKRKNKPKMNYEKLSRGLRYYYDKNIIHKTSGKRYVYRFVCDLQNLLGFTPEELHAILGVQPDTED
Conditions: protein: recombinant; tags: N-terminal GST; dsDNA, one strand shown. In outline: as §1

The target of the next assay is T9, SPDEF (Homo sapiens, UniProt O95238 1-335).
T9 sequence: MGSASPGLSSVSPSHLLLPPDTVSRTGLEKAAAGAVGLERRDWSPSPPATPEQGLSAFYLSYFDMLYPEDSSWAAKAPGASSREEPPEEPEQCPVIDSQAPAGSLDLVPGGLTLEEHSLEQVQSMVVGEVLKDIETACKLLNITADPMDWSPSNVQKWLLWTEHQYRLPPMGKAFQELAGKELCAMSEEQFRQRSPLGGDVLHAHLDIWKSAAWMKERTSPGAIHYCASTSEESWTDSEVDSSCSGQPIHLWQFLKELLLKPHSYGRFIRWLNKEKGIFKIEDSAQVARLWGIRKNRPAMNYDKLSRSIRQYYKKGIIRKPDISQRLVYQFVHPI
Conditions: protein: recombinant; tags: N-terminal GST; dsDNA, one strand shown. The gist of the method:
as §1

For the next assay, the target named is T10, ETV7 (Homo sapiens, UniProt Q9Y603 1-341).
T10 sequence: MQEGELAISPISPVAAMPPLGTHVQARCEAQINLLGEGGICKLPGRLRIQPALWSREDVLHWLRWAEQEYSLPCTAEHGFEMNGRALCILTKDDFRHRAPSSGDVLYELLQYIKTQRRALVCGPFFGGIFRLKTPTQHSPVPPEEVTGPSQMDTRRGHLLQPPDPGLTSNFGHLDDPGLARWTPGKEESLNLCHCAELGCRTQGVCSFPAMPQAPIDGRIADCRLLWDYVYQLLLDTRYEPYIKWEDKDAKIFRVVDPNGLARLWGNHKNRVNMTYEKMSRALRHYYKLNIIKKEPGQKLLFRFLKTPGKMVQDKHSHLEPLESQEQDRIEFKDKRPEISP
Conditions: protein: recombinant; tags: N-terminal GST; dsDNA, one strand shown. The gist of the method:
as §1

The next assay concerns the target T11, ELF5 (Homo sapiens, UniProt Q9UKW6-2 1-255).
T11 sequence: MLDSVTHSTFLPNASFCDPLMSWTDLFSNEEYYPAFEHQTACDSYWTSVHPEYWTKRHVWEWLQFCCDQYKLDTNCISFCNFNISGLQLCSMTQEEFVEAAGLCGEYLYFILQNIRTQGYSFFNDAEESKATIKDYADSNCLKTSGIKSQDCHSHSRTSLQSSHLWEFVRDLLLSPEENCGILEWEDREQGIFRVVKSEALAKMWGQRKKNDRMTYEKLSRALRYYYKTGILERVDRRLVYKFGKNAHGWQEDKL
Conditions: protein: recombinant; tags: N-terminal GST; dsDNA, one strand shown. In outline: as §1

For the next assay, the target named is T12, ETV3 (Homo sapiens, UniProt P41162-2 1-143).
T12 sequence: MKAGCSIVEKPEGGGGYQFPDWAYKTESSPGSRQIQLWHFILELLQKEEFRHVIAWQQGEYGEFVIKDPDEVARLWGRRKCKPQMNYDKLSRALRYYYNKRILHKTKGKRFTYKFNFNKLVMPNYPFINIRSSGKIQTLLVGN
The following applies: protein: recombinant; tags: N-terminal GST; dsDNA, one strand shown. In outline: as §1

The next assay concerns the target ETV6 (Homo sapiens, UniProt P41212 1-452). Conditions: protein: recombinant; tags: N-terminal GST; dsDNA, one strand shown. In outline:
as §1

Sequence of ETV6 (P41212 whole entry): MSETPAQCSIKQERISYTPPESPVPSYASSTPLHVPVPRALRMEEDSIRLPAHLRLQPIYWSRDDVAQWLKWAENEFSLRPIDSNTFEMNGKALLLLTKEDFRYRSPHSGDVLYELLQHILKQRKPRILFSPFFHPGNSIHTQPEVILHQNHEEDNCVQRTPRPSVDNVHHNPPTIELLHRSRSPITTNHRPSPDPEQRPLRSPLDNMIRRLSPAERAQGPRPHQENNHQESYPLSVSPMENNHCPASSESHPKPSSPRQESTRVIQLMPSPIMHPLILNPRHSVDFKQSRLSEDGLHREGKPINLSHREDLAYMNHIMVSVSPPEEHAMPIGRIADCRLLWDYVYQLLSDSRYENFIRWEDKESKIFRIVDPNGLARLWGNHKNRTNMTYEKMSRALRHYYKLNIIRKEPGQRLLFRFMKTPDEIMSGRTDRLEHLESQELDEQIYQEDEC
Sequence of CRX (O43186 whole entry): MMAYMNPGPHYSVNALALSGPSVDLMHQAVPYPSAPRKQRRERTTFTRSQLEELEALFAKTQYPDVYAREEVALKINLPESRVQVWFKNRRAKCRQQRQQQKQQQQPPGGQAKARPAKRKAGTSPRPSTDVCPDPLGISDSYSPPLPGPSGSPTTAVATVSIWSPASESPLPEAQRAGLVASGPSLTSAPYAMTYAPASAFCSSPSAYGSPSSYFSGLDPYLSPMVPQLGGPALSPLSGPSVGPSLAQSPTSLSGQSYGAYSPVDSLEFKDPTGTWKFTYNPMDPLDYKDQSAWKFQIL
Sequence of ELF4 (Q99607 whole entry): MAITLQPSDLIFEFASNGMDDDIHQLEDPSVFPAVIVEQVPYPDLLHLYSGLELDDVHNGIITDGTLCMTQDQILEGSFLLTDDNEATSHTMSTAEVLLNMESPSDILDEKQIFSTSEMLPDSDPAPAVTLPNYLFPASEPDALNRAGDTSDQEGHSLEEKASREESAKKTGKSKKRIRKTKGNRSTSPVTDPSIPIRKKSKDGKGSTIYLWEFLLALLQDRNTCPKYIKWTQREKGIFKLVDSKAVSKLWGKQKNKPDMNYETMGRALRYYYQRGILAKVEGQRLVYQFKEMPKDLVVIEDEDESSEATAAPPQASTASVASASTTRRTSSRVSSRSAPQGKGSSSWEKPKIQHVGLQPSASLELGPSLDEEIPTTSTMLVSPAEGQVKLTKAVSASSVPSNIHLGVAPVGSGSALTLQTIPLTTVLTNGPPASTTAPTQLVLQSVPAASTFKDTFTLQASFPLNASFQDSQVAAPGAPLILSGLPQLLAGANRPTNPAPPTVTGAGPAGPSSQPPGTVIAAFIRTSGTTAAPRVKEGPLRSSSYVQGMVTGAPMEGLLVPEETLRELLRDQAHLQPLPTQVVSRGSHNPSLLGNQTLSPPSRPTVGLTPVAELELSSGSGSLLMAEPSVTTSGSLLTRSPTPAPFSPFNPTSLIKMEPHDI
Sequence of HSF1 (Q00613 whole entry): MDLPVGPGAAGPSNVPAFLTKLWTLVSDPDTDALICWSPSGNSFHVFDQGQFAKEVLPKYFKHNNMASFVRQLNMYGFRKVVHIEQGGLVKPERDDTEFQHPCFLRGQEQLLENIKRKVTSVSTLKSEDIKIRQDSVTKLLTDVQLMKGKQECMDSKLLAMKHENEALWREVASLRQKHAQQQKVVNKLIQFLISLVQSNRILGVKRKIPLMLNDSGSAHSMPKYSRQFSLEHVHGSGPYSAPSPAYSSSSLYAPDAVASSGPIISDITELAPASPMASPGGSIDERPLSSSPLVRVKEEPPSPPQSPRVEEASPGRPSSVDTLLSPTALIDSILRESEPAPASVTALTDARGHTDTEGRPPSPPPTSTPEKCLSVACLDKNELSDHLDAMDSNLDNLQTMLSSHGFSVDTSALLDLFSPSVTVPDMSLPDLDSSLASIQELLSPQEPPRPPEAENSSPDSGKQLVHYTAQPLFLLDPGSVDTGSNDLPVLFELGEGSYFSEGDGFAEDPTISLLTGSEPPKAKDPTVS
Sequence of ETV5 (P41161 whole entry): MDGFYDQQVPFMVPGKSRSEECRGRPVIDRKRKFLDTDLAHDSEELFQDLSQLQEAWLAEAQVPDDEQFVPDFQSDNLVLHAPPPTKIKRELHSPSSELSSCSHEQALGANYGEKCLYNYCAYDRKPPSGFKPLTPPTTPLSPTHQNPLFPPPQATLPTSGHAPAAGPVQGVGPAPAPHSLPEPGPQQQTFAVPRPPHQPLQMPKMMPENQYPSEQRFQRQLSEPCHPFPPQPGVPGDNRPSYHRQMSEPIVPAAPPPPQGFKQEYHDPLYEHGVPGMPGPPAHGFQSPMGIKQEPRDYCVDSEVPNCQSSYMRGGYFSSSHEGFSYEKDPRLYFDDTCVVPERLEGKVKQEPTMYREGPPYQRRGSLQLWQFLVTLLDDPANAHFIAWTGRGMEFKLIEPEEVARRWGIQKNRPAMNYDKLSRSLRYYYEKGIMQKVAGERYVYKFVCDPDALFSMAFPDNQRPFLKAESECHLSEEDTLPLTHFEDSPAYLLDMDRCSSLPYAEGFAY

Consider TTGTGC, for which the binding signal with FEV was 1.18 fold enrichment (6-mer frequency, TF over GST control); in the assay with ETV5, 1.17 fold enrichment (6-mer frequency, TF over GST control); with HSF1, 1.07 fold enrichment (6-mer frequency, TF over GST control); with SPIC, 1.37 fold enrichment (6-mer frequency, TF over GST control); with ELF4, 1.13 fold enrichment (6-mer frequency, TF over GST control); with ELK4, 1.23 fold enrichment (6-mer frequency, TF over GST control). Besides, the binding signal with ETV2 is 1.23 fold enrichment (6-mer frequency, TF over GST control); in the assay with ELF3, 1.24 fold enrichment (6-mer frequency, TF over GST control); in the assay with CRX it was 1.09 fold enrichment (6-mer frequency, TF over GST control); with ETV1, 1.09 fold enrichment (6-mer frequency, TF over GST control); with ERF it was 1.31 fold enrichment (6-mer frequency, TF over GST control); in the assay with ETV3L it was 1.12 fold enrichment (6-mer frequency, TF over GST control). Moreover, the binding signal with ETS2 is 1.17 fold enrichment (6-mer frequency, TF over GST control); with SPDEF, 1.15 fold enrichment (6-mer frequency, TF over GST control); in the assay with ETV7, 1.08 fold enrichment (6-mer frequency, TF over GST control); with ELF5, 1.23 fold enrichment (6-mer frequency, TF over GST control); with ETV3, 1.15 fold enrichment (6-mer frequency, TF over GST control); with ETV6, 1.23 fold enrichment (6-mer frequency, TF over GST control).
